Measurements as given in PubChem BioAssay AID588689 (Southern Research Specialized Biocontainment Screening …, 2011).
Screen size: about 340,000 compounds; about 1,000 (0.29%) were called active. Rule as the data show it: inconclusive = inhibition above about 29% without an active follow-up result; inactive = below that. The list is a sample of the results. Measured potencies and affinities stand elsewhere.

Target: Genome polyprotein (Dengue virus type 2 (strain 16681-PDK53)) (UniProt P29991)
Test: Dengue-2 NS5 methyltransferase inhibitors, primary screen, biochemical, confirmation dose response (AID 588689)
Details: Dengue-2 NS5 methyltransferase capping enzyme assay, at 25 µM, stronger effect = higher value
[1] = measured here: pilot screen replicate inhibition

Compound	inhibition	inhibition [1] [%]
COc1ccc(-c2c(C#Cc3ccc(N(C)C)cc3)c3ccccc3n2C)cc1	6.35% (inactive)	
Cc1nc2c(-c3ccccc3)c(C)nn2c(N)c1-c1ccccc1	-5.49% (inactive)	
Cc1cc(-c2ccc([N+](=O)[O-])cc2)nc2ccccc12	0% (inactive)	
C[C@@]12C(=O)Nc3cc(F)c(F)cc3C(=O)N1[C@H]1c3cc(Cl)ccc3OC[C@@H]1[C@@H]2c1ccccc1	2.81% (inactive)	
Cc1cc(C)c2[nH]c(=O)c(C(c3nnnn3Cc3ccc4c(c3)OCO4)N3CCCCC3)cc2c1 (stereo unspecified)	9.03% (inactive)	
Cc1cc(C)c(NC(=O)CN2C(=O)NC3(CCCCC3)C2=O)c(C)c1	-3.21% (inactive)	
Cc1cccc(NC(=O)CN(C)S(=O)(=O)c2ccc(-c3ccc(=O)[nH]n3)s2)c1C	-3.18% (inactive)	
CC(=O)CC(=O)NC1CCc2ccccc21 (stereo unspecified)	-2.7% (inactive)	
CCOc1ccc(C(=O)c2ccccc2C(=O)O)cc1OCC	-7.73% (inactive)	
CC1=CC(=O)C(C(C)C)=C/C1=N/OS(=O)(=O)c1ccccc1	-4.66% (inactive)	
CC1(C)SC(=S)N(/N=C/c2ccccc2)C1N(O)C(=O)Nc1ccc([N+](=O)[O-])cc1 (stereo unspecified)	-1.56% (inactive)	
CC(=O)N(C1=C(O)c2ccccc2C(=O)C1=O)C1CCCCC1	4.86% (inactive)	
CC(=O)N(c1ccccc1)C1CCCC1	-5.78% (inactive)	
CC(=O)N(C1=C(N)C(=O)c2ccccc2C1=O)c1ccccc1	-4.08% (inactive)	
CC(=O)N(C1=C(N2CCOCC2)C(=O)c2ccccc2C1=O)c1ccc(C(=O)O)cc1	24.1% (inactive)	
COc1ccccc1N(C(C)=O)c1nc(C)cc(C)c1C#N	-9.48% (inactive)	
COc1ccccc1N(/N=C1\Sc2ccccc2C1=O)C(C)=O	0.77% (inactive)	
CC(C)CCCN1C(Nc2ccccc2)=NC[C@@H]1C	-8.02% (inactive)	
O=C(COC(=O)/C=C/c1ccc(C(F)(F)F)cc1)NCc1ccco1	1.3% (inactive)	
COc1ccccc1NC(=O)CN1C(=O)COc2ccc(S(=O)(=O)N3CCCCCC3)cc21	-3.55% (inactive)	
COc1cccc(C(=O)Nn2c(-c3cccs3)nc3ccccc3c2=O)c1OC	-3.56% (inactive)	
O=C(NCc1ccccn1)c1ccc(Cn2cc(C(F)(F)F)ccc2=O)cc1	-5.74% (inactive)	
Cn1c(=O)c2c(ncn2CC(=O)N2CCc3ccccc3C2)n(C)c1=O	-0.55% (inactive)	
CCCC[C@@H]1C=C(C(=O)O)[C@H](c2ccc(Cl)cc2)N1S(=O)(=O)c1ccc(C)cc1	9.27% (inactive)	1.23
Cc1ccc(S(=O)(=O)N2[C@@H](c3ccccc3)C(C(=O)O)=CC[C@H]2c2ccc(Cl)cc2)cc1	13.2% (inactive)	
CCCCC[C@@H]1C=C(C(=O)O)[C@H](c2ccc(C)cc2)N1S(=O)(=O)c1ccc(C)cc1	10.4% (inactive)	
CCc1ccc([C@@H]2CC=C(C(=O)O)[C@H](c3ccc(F)cc3)N2S(=O)(=O)c2ccc(C)cc2)cc1	15.9% (inactive)	
CCc1ccc([C@@H]2CC=C(C(=O)O)[C@H](c3ccccc3)N2S(=O)(=O)c2ccc(C)cc2)cc1	15.1% (inactive)	
Cc1ccc([C@H]2C(C(=O)O)=CC[C@@H](c3ccc(Cl)cc3)N2S(=O)(=O)c2ccc(C)cc2)cc1	23.2% (inactive)	7.95
